HP1b binding inh: HTS for Inhibitors of HP1-beta Chromodomain Interactions with Methylated Histone Tails; Chromobox protein homolog 1 (Homo sapiens), P83916; AlphaScreen HP1-beta / biotin-H3K9me3 peptide binding; Potency, µM (series often up to 114 µM), for inactives: top-dose activity change, negative = inhibition, usual class: inhibitors; 390,000 tested, 0.56% active; AID 540317, 2011; also: potency is read from the fitted curve at half-maximal effect; nearly all actives have a fitted effect of over 70% in size
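Compound inhibition of the preformed complex between 50 nM HP1-beta and 50 nM biotinylated H3K9me3 peptide was read by AlphaScreen. Buffer was PBS pH 7.4 with 0.01% Tween-20. Incubations ran 30 min at room temperature, with 10 ug/mL donor/acceptor beads.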
BAZ2B inh: qHTS Assay for Inhibitors of BAZ2B | Bromodomain adjacent to zinc finger domain protein 2B (Homo sapiens), Q9UIF8 | AlphaScreen BAZ2B-H3K14Ac peptide displacement | Potency, µM (top dose mostly 114 µM), inactives show at the highest dose activity change, negative = inhibition, most hits filed as inhibitors | 360,000 tested, 4.4% active | AID 504333, 2011; also: potency is read from the fitted curve at half-maximal effect; % is scaled to controls: 0 for no effect and ±100 for the full control effect; nearly all actives have a fitted effect of over 60% in size
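BAZ2B (50 nM) with biotin-H3(5-23)K14Ac peptide (50 nM) in PBS pH 7.4, 0.01% Tween-20, preformed 30 min, then compound 30 min at room temperature; top concentration 110uM. AlphaScreen streptavidin donor/nickel chelate acceptor beads (10 ug/mL final), 20 min dark, signal read.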
CtBP-E1A inh: qHTS Assay for Inhibitors of the CtBP/E1A Interaction; AlphaScreen GST-E1A/His-CtBP binding, 1536-well; stronger effect = lower value; activity change, % (test concentration not listed); 340,000 tested, 0.49% active; in the data active = activity change below about -65%; inconclusive = mostly about -30% to -63%; also: % is scaled to controls: 0 for no effect and ±100 for the full control effect
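GST-E1A and His-tagged CtBP (125 nM each as 5X stock) were preincubated with pin-transferred compound for 2 h at 37 °C in the dark, then glutathione donor and nickel acceptor beads were added for 1 h before AlphaScreen reading.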
JMJD2A Tudor: qHTS Assay for Inhibitors of JMJD2A-Tudor Domain | Lysine-specific demethylase 4A (Homo sapiens), O75164 | AlphaScreen JMJD2A-Tudor / H3K4me3 peptide binding | Potency, µM (highest dose often 114 µM), without a hit: top-dose activity change, negative = inhibition, most hits filed as inhibitors | 390,000 tested, 4.4% active | AID 504339, 2011; also: potency is read from the fitted curve at half-maximal effect; % is scaled to controls: 0 for no effect and ±100 for the full control effect; nearly all actives have a fitted effect of over 50% in size
Target sequence (O75164 whole entry, looked up, the tested form may be a part): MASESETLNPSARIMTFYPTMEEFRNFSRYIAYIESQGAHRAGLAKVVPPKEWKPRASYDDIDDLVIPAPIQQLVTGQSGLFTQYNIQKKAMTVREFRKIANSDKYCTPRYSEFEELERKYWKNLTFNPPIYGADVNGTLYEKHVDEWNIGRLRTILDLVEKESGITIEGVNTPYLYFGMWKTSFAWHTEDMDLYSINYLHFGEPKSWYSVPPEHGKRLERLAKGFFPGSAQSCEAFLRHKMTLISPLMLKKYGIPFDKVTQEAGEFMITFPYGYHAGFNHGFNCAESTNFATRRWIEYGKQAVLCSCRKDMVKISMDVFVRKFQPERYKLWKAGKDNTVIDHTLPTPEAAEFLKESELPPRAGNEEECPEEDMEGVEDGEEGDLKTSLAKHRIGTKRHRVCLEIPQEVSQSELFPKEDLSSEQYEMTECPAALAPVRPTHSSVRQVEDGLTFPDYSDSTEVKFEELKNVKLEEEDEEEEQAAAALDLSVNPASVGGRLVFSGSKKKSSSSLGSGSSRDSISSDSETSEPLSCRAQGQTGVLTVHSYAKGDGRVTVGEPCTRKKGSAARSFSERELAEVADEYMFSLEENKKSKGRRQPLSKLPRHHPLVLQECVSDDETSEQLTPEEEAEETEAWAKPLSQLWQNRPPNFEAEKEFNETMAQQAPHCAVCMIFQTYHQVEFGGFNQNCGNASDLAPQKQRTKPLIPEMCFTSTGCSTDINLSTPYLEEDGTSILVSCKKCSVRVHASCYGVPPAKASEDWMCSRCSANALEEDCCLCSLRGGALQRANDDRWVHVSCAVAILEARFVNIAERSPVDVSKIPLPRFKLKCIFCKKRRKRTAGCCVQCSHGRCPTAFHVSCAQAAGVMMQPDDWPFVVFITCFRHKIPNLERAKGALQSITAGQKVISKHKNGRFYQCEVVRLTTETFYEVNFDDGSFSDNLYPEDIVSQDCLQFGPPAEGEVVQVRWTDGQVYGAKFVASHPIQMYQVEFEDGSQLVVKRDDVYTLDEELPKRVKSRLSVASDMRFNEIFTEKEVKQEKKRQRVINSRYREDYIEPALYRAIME
Six1-Eya2 inh: qHTS Assay for Inhibitors of the Six1/Eya2 Interaction; AID 651725, 2012; AlphaScreen GST-Six1/His-Eya2 binding, biochemical; stronger effect = lower value; activity change, % (test concentration not listed); 360,000 tested, 0.56% active; Homeobox protein SIX1 (Homo sapiens) + Protein phosphatase EYA2 (Homo sapiens), …; in the data active = activity change below about -65%; inconclusive = mostly about -30% to -63%; also: % is scaled to controls: 0 for no effect and ±100 for the full control effect
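AlphaScreen luminescence read after one hour at 37 °C in darkness. Pin-transferred compounds met GST-Six1 and His-Eya2 protein (5X stock 250 nM/500 nM) plus glutathione donor and Ni-chelate acceptor beads (5X, 50 ug/mL).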
G9a inh: qHTS Assay for Inhibitors of Histone Lysine Methyltransferase G9a; Potency, µM (doses to about 102 µM), inactives show at the highest dose activity, negative = inhibition, actives largely listed as inhibitors; G9a H3K9 monomethylation, AlphaScreen, 2 h; 350,000 tested, 8.8% active; also: potency is read from the fitted curve at half-maximal effect; % is scaled to controls: 0 for no effect and ±100 for the full control effect; nearly all actives have a fitted effect of over 75% in size
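Signal arises when biotinylated H3K9 peptide, once monomethylated, bridges streptavidin donor and antibody-captured acceptor beads. Enzyme at 20 nM was preincubated 15 min with test compounds; peptide 500 nM and SAM 20 uM then reacted for 2 h.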
* hit, by the source's call; ? = inconclusive; nt = no result given; [ ] = remark or other dose. Sampled rows, rich in hits. Any-hit rate of the full collection: about 10%. Unless noted, calls follow the shape of the dose curve; as a rule, active = well fitted inhibition curve with a large enough effect; inconclusive = small, poorly fitted or top-dose-only effect; inactive = no such curve, though single readings can be large or run the other way.

SMILES	HP1b binding inh	BAZ2B inh	CtBP-E1A inh	JMJD2A Tudor	Six1-Eya2 inh	G9a inh
O=C(COC(=O)/C=C/c1ccc(Br)o1)Nc1ccccc1F	nt	56µM*	nt	nt	nt	?
COc1ccccc1S(=O)(=O)N1CCN(c2nc(-c3cccs3)nc3ccccc23)CC1	37%	nt	nt	-14%	nt	nt
COc1cccc(SCC(=O)N2CCN(c3ccccc3)CC2)c1	34%	-30%	1	-14%	-6	12%
Cc1ccc(OCCn2c(=S)[nH]c3c(N)ncnc32)cc1	?	-26%	-10	5µM*	1	3.5µM*
O=C1/C(=C\c2ccccn2)SC(=S)N1c1ccc(S(=O)(=O)Nc2nccs2)cc1	?	50µM*	-22	18µM*	-24	nt
CC(=O)C1=C(O)C(=O)N(C)C1c1ccccc1[N+](=O)[O-] (stereo unspecified)	?	-18%	-6	?	5	11µM*
Cc1ccc2nc(-c3ccc(NC(=O)COCC(=O)O)cc3)sc2c1	23%	-4%	-27	-20%	-19	50µM*
CCCCNCCCOc1cccc(Cl)c1	18%	6%	9	-6%	15	24%[12.7 µM]
NC(=O)C1CCN(c2oc(-c3cccs3)nc2S(=O)(=O)c2ccc(Br)cc2)CC1	?	nt	8	?	4	nt
Cc1ccc(NC(=O)CSc2nnc(C)c(=O)n2N)c(C)c1	15%	50µM*	-13	-7%	5	1.8µM*
CC1SC(=NC(=O)c2ccncc2)NC1=O (stereo unspecified)	4%	-20%	2	-8%	5	40µM*
COc1ccc(CCn2c(C)cc(C(=O)COC(=O)c3cnc(C)cn3)c2C)cc1	35%	?	0	-31%	-10	50µM*
Cc1cc2c(cc(C(=O)OCC(=O)NC3CCCCC3)n2C)o1	-29%[57 µM]	nt	-6	22µM*	18	nt
FC(F)(F)c1ccc(/C=N/N2CCN(Cc3cccc4ccccc34)CC2)cc1	-2%	-30%[57.1 µM]	-8	-20%[57.1 µM]	3	-12%
CCCc1nnc(NC(=O)c2nc(SCC)ncc2Cl)s1	28%	-7%	nt	?	nt	?
Cc1cc2c(s1)c1cnn(Cc3c(Cl)cccc3Cl)c(=O)c1n2C	nt	nt	nt	-26%	nt	nt
COc1ccc(NC(=S)N2CCC(c3ccc(C)cc3)C2)cc1 (stereo unspecified)	37%	-19%	-17	-18%	-9	6%
N#Cc1c(/N=C/c2ccco2)sc2c1CCC2	-3%	-28%	-9	-29%	-11	?
CN(C)CCCNC(=O)c1ccccn1	7%	-5%	1	-16%	5	8%
CCOC(=O)c1c(NC(=O)c2ccc(C)cc2)sc2c1CC(C)(C)NC2(C)C	nt	-2%	nt	nt	nt	-4%
CN(C(=O)COC(=O)c1ccc(C#N)cc1)c1ccccc1	46%	-21%	3	-10%	20	50µM*
Cc1ccc(C(c2nnnn2CC2CCCO2)N2CCN(C)CC2)cc1 (stereo unspecified)	22%	5%	5	10%	5	nt
Cc1cccc(S(=O)Cc2ccc(C(=O)NC3CCCCCC3)o2)c1 (stereo unspecified)	35%	-12%	nt	4%	nt	-6%[59 µM]
CC(=O)Nc1cc2c(cc1[N+](=O)[O-])OCCO2	27%	3%	-7	-7%[57.1 µM]	-5	8%
COc1ccc(C2(O)CN(c3ccccc3)C3=[N+]2CCS3)cc1OC (stereo unspecified)	28%	71µM*	-5	-4%	5	-19%
CCCCn1c(SCC2CCCCO2)nc2cc(S(N)(=O)=O)ccc21 (stereo unspecified)	50%	0%	3	-9%[57.1 µM]	-1	24%[59 µM]
